Data: PubChem BioAssay
Measured potencies and affinities stand elsewhere. Inconclusive results are not listed. Calls of active or inactive are those of the source.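 Rule for the calls, unless noted: active = a dose-response fit showing signal loss, with half-maximal concentration no higher than twice the top tested dose; inconclusive = flat fit between 30% and 70% signal loss, or poor fit; inactive = the rest.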

Legend:
[1] = fungal growth arrest, C. neoformans – Alamar Blue, cherry-picks, dose response (AID 686998;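 active = falling signal with fitted half-maximal potency no higher than twice the top valid tested dose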)
[2] = C. neoformans lysis by adenylate kinase leakage – AK release luminescence, cherry-picks, dose response (AID 687000;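 active = fitted dose curve reaches 40% lysis signal rise at or below the highest valid concentration tested for that sample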;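 note: luminescent detection of adenylate kinase leaking from lysed yeast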)
[3] = viability loss in HepG2 hepatoma cells – cell-based, cherry-picks, set 2, cytotoxicity control, dose response (AID 687002)
[4] = viability loss in HeLa cells – cell-based, ATP luminescence, cherry-pick samples, cytotoxicity control, dose response (AID 687004;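 active = a fitted half-maximal concentration no higher than twice the top valid tested dose, with signal falling as cells die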)

Measured: outcome

N#Cc1ccc(C23CC4(C2)[C@H](CN(Cc2ccc(-c5ccccc5)cc2)[C@@H]4c2ccccc2)C3c2ccc(C(F)(F)F)cc2)cc1 (stereo partly drawn)
inactive: all assays above

C[C@H](CO)N1C[C@H](C)[C@H](CN(C)C(=O)Nc2cccc(F)c2)Oc2ncc(C#CCN(C)C)cc2C1=O
inactive: all assays above

C[C@@H]1CN([C@@H](C)CO)C(=O)c2cc(NC(=O)CCN3CCOCC3)ccc2O[C@@H]1CN(C)Cc1ccc(C(=O)O)cc1
inactive: all assays above

CNC(=O)C[C@H]1CC[C@H]2[C@H](COc3ccc(NC(=O)c4cc(C)on4)cc3C(=O)N2C)O1
inactive: all assays above

COc1ccccc1CNC(=O)COc1ccc2c(c1)CCC2
inactive: all assays above

CCCNC(=O)N1C[C@@H]2[C@H](c3ccccc31)[C@H](CO)N2Cc1ccc(OC)cc1
inactive: all assays above

Cc1noc(C)c1S(=O)(=O)Nc1ccc2c(c1)CC(=O)N([C@@H](C)CO)C[C@@H](C)[C@@H](CN(C)S(=O)(=O)c1cccs1)O2
inactive: all assays above

Cc1noc(C)c1S(=O)(=O)N(C)C[C@@H]1OCCCC[C@@H](C)Oc2ccc(NC(=O)CCCCCC(=O)Nc3ccccc3N)cc2C(=O)N([C@H](C)CO)C[C@@H]1C
inactive: all assays above

CNC(=O)C[C@@H]1CC[C@@H]2[C@H](COC[C@H](O)CN2S(=O)(=O)c2cccc(Cl)c2)O1
inactive: all assays above

O=C(C[C@@H]1CC[C@H]2[C@@H](COC[C@@H](O)CN2C(=O)Nc2ccc(Cl)cc2)O1)NCCc1ccncc1
inactive: all assays above

CC(=O)N1[C@@H]2CN(S(=O)(=O)c3ccccc3F)c3ccccc3[C@@H]2[C@@H]1CO
inactive: all assays above

CN1C(=O)c2cccc3c(S(=O)(=O)N(C)C)ccc1c23
inactive: all assays above

Cc1ccc(S(=O)(=O)Nc2ccc3c(c2)C(=O)N([C@H](C)CO)C[C@H](C)[C@@H](CN(C)Cc2ccccc2)O3)cc1
inactive: all assays above

CNC(=O)C[C@@H]1CC[C@H]2[C@@H](COC[C@H](O)CN2C(=O)Nc2ccc3c(c2)OCO3)O1
inactive: all assays above

O=C(NC(=S)Nc1ccc(CN2CCOCC2)cc1)c1ccccc1[N+](=O)[O-]
inactive: all assays above

C[C@H]1CN([C@@H](C)CO)C(=O)c2cc(NC(=O)Nc3cccc4ccccc34)ccc2O[C@@H]1CN(C)C(=O)Nc1ccc(C(F)(F)F)cc1
inactive: all assays above

CCC(=O)N1[C@H](CO)[C@H](c2ccccc2)[C@@H]1CN(CC)C(=O)c1cccc(F)c1
inactive: all assays above

COc1ccc(CNC(=O)COc2ccc(OC)cc2)cc1
inactive: all assays above

O=C(C[C@H]1CC[C@H]2[C@@H](COC[C@@H](O)CN2C(=O)Nc2ccc(Cl)cc2)O1)N1CCCCC1
inactive: all assays above

CO[C@@H]1CN(C)C(=O)c2cc(NS(=O)(=O)c3ccc(C)cc3)ccc2OC[C@@H](C)N(C)C[C@@H]1C
inactive: all assays above

C[C@@H]1CN([C@@H](C)CO)S(=O)(=O)c2ccc(C#C[C@@H](C)O)cc2O[C@@H]1CN(C)C(=O)C1CCCCC1
inactive: all assays above

CC(=O)N1[C@@H](CO)[C@H](c2ccc(-c3ccccc3)cc2)[C@@H]1CNC(=O)C1CC1
inactive: all assays above

C[C@@H]1CCCCO[C@@H](CN(C)S(=O)(=O)c2ccc(F)cc2)[C@@H](C)CN([C@@H](C)CO)C(=O)c2cc(NS(=O)(=O)c3ccc(F)cc3)ccc2O1
inactive: all assays above

CCCNC(=O)N1[C@H](CO)[C@@H](c2ccc(C3=CCCC3)cc2)[C@@H]1CN(C)C(C)=O
inactive: all assays above

C[C@@H]1CN([C@H](C)CO)C(=O)c2cccc(NC(=O)C3CC3)c2O[C@H]1CN(C)Cc1ccc(C(=O)O)cc1
inactive: all assays above

CCCC(=O)N1CCCC1(C)C(=O)Nc1ccc(C)c(C)c1 (stereo not drawn)
inactive: all assays above

CCC(=O)N[C@H]1C=C[C@@H](CC(=O)OC)O[C@@H]1CO
inactive: all assays above

CNC(=O)CSc1ncnc2c1cnn2-c1ccccc1
inactive: all assays above

Cc1ccc(NC(=O)[C@H](C)NC(=O)C2CCN(C(=O)[C@@H](N)CC(C)C)CC2)cc1
inactive: all assays above

CO[C@H]1CN(C)C(=O)c2cc(NS(=O)(=O)c3ccc(C)cc3)ccc2OC[C@@H](C)N(C(=O)NC(C)C)C[C@@H]1C
inactive: all assays above

CO[C@H]1CN(C)C(=O)c2cc(NS(=O)(=O)CC(F)(F)F)ccc2OC[C@H](C)N(Cc2cccnc2)C[C@@H]1C
inactive: all assays above

O=C(Nc1ccc(Cl)c([N+](=O)[O-])c1)c1ccco1
inactive: all assays above

CC(C)NC(=O)Nc1cccc2c1O[C@H](CN(C)C)[C@H](C)CN([C@@H](C)CO)C2=O
inactive: all assays above

C[C@@H]1CCCCO[C@H](CN(C)Cc2ccncc2)[C@@H](C)CN([C@H](C)CO)C(=O)c2cc(N(C)C)ccc2O1
inactive: all assays above

CN1[C@H](C(=O)N2CCc3ccccc3C2)[C@@H](CO)[C@@H]2Cn3c(ccc(-c4cccnc4)c3=O)[C@@H]21
inactive: all assays above

COc1cccc(S(=O)(=O)N(C)C[C@@H]2Oc3ncc(-c4cccc(F)c4)cc3C(=O)N([C@H](C)CO)C[C@@H]2C)c1
inactive: all assays above

Cc1cccc(C)c1NC(=O)CN1CCN(C(=O)CNC(=O)c2ccc(N3CCCC3=O)cc2)CC1
inactive: all assays above

O=C(Nc1ccccc1)N1CCCCN2[C@H](C1)[C@H](c1ccc(C#CC3CC3)cc1)[C@@H]2CO
inactive: all assays above

C[C@H](CO)N1C[C@H](C)[C@@H](CN(C)S(=O)(=O)c2ccccc2)Oc2c(NC(=O)Nc3cccc4ccccc34)cccc2C1=O
inactive: all assays above

O=C(NCC[C@H]1CC[C@@H](NS(=O)(=O)c2ccc(F)cc2)[C@H](CO)O1)c1ccc2c(c1)OCO2
inactive: all assays above

CCCN1C[C@H](C)[C@@H](OC)CN(C)C(=O)c2cc(NC(=O)c3cccc(F)c3)ccc2OC[C@H]1C
inactive: all assays above

CO[C@@H]1CN(C)C(=O)c2ccc(NC(=O)Nc3ccccc3)cc2OC[C@H](C)N(C(C)=O)C[C@H]1C
inactive: all assays above

O=C(C[C@@H]1CC[C@@H]2[C@H](COC[C@H](O)CN2Cc2cccc(C(F)(F)F)c2)O1)NCc1ccccc1
inactive: all assays above

C[C@@H]1CN([C@H](C)CO)C(=O)c2cc(NS(=O)(=O)c3ccc(Cl)cc3)ccc2O[C@H]1CN(C)S(=O)(=O)c1ccc(F)cc1
inactive: all assays above

Cc1cccc(C)c1NC(=O)CNC(=O)C(C)N1CCCCC1 (stereo not drawn)
inactive: all assays above

COCC(=O)N1C[C@H](C)[C@@H](OC)CN(C)C(=O)c2ccc(NS(C)(=O)=O)cc2OC[C@@H]1C
inactive: all assays above

C[C@@H]1CN([C@@H](C)CO)C(=O)c2cc(NC(=O)Nc3ccc4c(c3)OCO4)ccc2O[C@H]1CN(C)Cc1ccc(Oc2ccccc2)cc1
inactive: all assays above

COc1ccc(CN(C)C[C@@H]2Oc3c(NC(=O)Nc4cccc5ccccc45)cccc3C(=O)N([C@@H](C)CO)C[C@@H]2C)cc1
inactive: all assays above

C[C@@H]1CCCCO[C@@H](CN(C)Cc2ccc3c(c2)OCO3)[C@@H](C)CN([C@H](C)CO)C(=O)c2cc(NS(=O)(=O)c3ccc(F)cc3)ccc2O1
inactive: all assays above

C[C@H]1CN([C@@H](C)CO)C(=O)Cc2cc(NC(=O)CCCCCC(=O)Nc3ccccc3N)ccc2O[C@H]1CN(C)C(=O)Nc1ccccc1
inactive: all assays above

COc1ccc(S(=O)(=O)Nc2ccc3c(c2)C(=O)N([C@H](C)CO)C[C@@H](C)[C@@H](CN(C)C(=O)Nc2ccccc2)O3)cc1
inactive: all assays above

C[C@@H]1CN([C@@H](C)CO)C(=O)CCCn2nncc2CO[C@H]1CN(C)Cc1cccc(C(F)(F)F)c1
inactive: all assays above

C[C@H](CO)N1C[C@H](C)[C@H](CN(C)Cc2cccnc2)Oc2ncc(C#CC3(O)CCCC3)cc2C1=O
inactive: all assays above

O=C(c1cc(Br)ccc1Cl)N1CCN(c2ccccn2)CC1
inactive: all assays above

O=C(C[C@@H]1C[C@@H]2c3cc(NC(=O)C4CCC4)ccc3O[C@@H]2[C@H](CO)O1)NCc1cccc(F)c1
inactive: all assays above

Cc1ccc(N(C(=O)C2CCC(=O)N2)C2(C(=O)NC3CCCCC3)CCCCC2)cc1 (stereo not drawn)
inactive: all assays above

CC(C)NC(=O)Nc1ccc2c(c1)C(=O)N([C@@H](C)CO)C[C@@H](C)[C@H](CN(C)Cc1ccncc1)OCCCC[C@@H](C)O2
inactive: all assays above

CNC[C@H]1OCCCC[C@H](C)Oc2ccc(NC(=O)CCCN(C)C)cc2C(=O)N([C@H](C)CO)C[C@@H]1C
inactive: all assays above

COCCNC(=O)C[C@@H]1C[C@H]2c3cc(NC(=O)C4CCC4)ccc3O[C@H]2[C@@H](CO)O1
inactive: all assays above

CCCN(C)C[C@@H]1OCCCC[C@H](C)Oc2ccc(NS(=O)(=O)c3ccc(C)cc3)cc2C(=O)N([C@H](C)CO)C[C@@H]1C
inactive: all assays above

C[C@@H]1CCCCO[C@@H](CN(C)Cc2ccncc2)[C@@H](C)CN([C@H](C)CO)C(=O)c2cc(NC(=O)c3ccncc3)ccc2O1
inactive: all assays above

O=C(Nc1cccc(F)c1)N[C@H]1CC[C@@H](CCNS(=O)(=O)c2cccc(Cl)c2)O[C@@H]1CO
inactive: all assays above

COc1ccc(-c2cnc3c(c2)C(=O)N([C@@H](C)CO)C[C@@H](C)[C@@H](CN(C)S(C)(=O)=O)O3)cc1
inactive: all assays above

C[C@@H]1CN([C@@H](C)CO)C(=O)c2cc(-c3ccc(C#N)cc3)cnc2O[C@@H]1CN(C)C(=O)Nc1ccc(F)cc1
inactive: all assays above

O=C(C[C@H]1CC[C@@H]2[C@H](COC[C@@H](O)CN2Cc2cccc(C(F)(F)F)c2)O1)NCc1ccc(Cl)cc1
inactive: all assays above

CC(C)NC(=O)Nc1ccc2c(c1)C(=O)N([C@@H](C)CO)C[C@@H](C)[C@H](CN(C)C(=O)Cc1ccccc1)OCCCC[C@@H](C)O2
inactive: all assays above

CO[C@H]1CN(C)C(=O)c2ccc(NC(C)=O)cc2OC[C@H](C)N(C(=O)c2ccncc2)C[C@@H]1C
inactive: all assays above

Cc1noc(C)c1NC(=O)Nc1ccc2c(c1)C(=O)N([C@H](C)CO)C[C@@H](C)[C@H](CN(C)C(=O)Nc1ccc(F)cc1)OCCCC[C@@H](C)O2
inactive: all assays above

COc1ccc(NC(=O)N(C)C[C@H]2OCCCC[C@H](C)Oc3ccc(NC(=O)C4CCCCC4)cc3C(=O)N([C@@H](C)CO)C[C@@H]2C)cc1
inactive: all assays above

CO[C@@H]1CN(C)C(=O)c2ccc(NC(C)=O)cc2OC[C@@H](C)N(C(=O)c2ccccn2)C[C@H]1C
inactive: all assays above

CNC[C@@H]1Oc2cc(Br)ccc2S(=O)(=O)N([C@H](C)CO)C[C@H]1C
inactive: all assays above

Cc1cc(C(=O)Nc2cccc3c2O[C@H](CN(C)S(=O)(=O)c2ccccc2)[C@H](C)CN([C@H](C)CO)C3=O)n(C)n1
inactive: all assays above
